The supplement of paper PMC10037445
Where “and” joins values, the source holds several entries; their conditions need not be identical. Equal entries are not always repeated. Whole data set: some 2,900 compounds, median “NF-kB SEAP reporter activity, fold change vs agonist alone” near 0.99, cut for the highest 2% near 2.6. For the sample, the highest values were picked, then their nearest neighbours and some compounds at random.

What was measured:
RAW-Dual [1] = assay: NF-kB SEAP reporter activity, fold change vs agonist alone; higher = enhanced NF-kB activity
Summary of the method: (§1)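 After 50 nL of library stock was delivered by pin tool to RAW-Dual macrophages (50,000 cells/well, DMEM, 384-well plates), a PRR agonist was added 1 h later and the plates were kept at 37 °C, 5% CO2. Twenty hours later, IRF was read from supernatant by QuantiLuc luminescence and NF-κB by QuantiBlue absorbance at 620 nm. Reporter activity is stated as fold change over agonist-alone wells. Wells with IncuCyte confluency under 70% of agonist controls in both mask sets were counted as cytotoxic.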

RAW-Dual [2] = assay: NF-kB SEAP reporter activity, fold change vs agonist alone; cytotoxicity flag (confluency mask): not cytotoxic; higher = enhanced NF-kB activity
Summary of the method: as §1

RAW-Dual [3] = assay: NF-kB SEAP reporter activity, fold change vs agonist alone; cytotoxicity flag (confluency mask): cytotoxic (confluency <70% of control); higher = enhanced NF-kB activity
Summary of the method: as §1

[4] = library stock concentration (final ~1000-fold dilution): 10 mM, cytotoxicity flag (confluency mask): not cytotoxic, agonist: Imiquimod (TLR7) […]
[5] = library stock concentration (final ~1000-fold dilution): 10 mM, cytotoxicity flag (confluency mask): not cytotoxic, agonist: MPLA (TLR4) […]
[6] = agonist: ODN 1826 (TLR9) 0.5 ug/mL
[7] = agonist: Pam2CSK4 (TLR2/6) 0.1 ug/mL
[8] = agonist: Pam3CSK4 (TLR2/1) 0.1 ug/mL

## COc1cc2ncc(-c3ccccc3)nc2cc1OC
RAW-Dual [1]; [4]
  NF-kB SEAP reporter activity: 1.16
RAW-Dual [1]; [5]
  NF-kB SEAP reporter activity: 1.39

## Cn1cc(-c2ccc3ncc(Cc4ccc5ncccc5c4)n3n2)cn1 (library stock concentration (final ~1000-fold dilution): 10 mM)
RAW-Dual [2]; agonist: LPS (TLR4) 0.1 ug/mL
  NF-kB SEAP reporter activity: 1.88
RAW-Dual [2]; [6]
  NF-kB SEAP reporter activity: 1.35
RAW-Dual [2]; [7]
  NF-kB SEAP reporter activity: 1.31
RAW-Dual [2]; [8]
  NF-kB SEAP reporter activity: 1.47

## Cn1cc(-c2ccc3ncc(Cc4ccc5ncccc5c4)n3n2)cn1
RAW-Dual [1]; [4]
  NF-kB SEAP reporter activity: 1.37
RAW-Dual [1]; [5]
  NF-kB SEAP reporter activity: 1.23

## COc1cc2ncc(-c3ccccc3)nc2cc1OC (library stock concentration (final ~1000-fold dilution): 10 mM)
RAW-Dual [2]; agonist: LPS (TLR4) 0.1 ug/mL
  NF-kB SEAP reporter activity: 1.78
RAW-Dual [2]; [6]
  NF-kB SEAP reporter activity: 1.28
RAW-Dual [2]; [7]
  NF-kB SEAP reporter activity: 0.915
RAW-Dual [2]; [8]
  NF-kB SEAP reporter activity: 0.864

## COc1cc(OC)cc(N(CCNC(C)C)c2ccc3ncc(-c4cnn(C)c4)nc3c2)c1
RAW-Dual [1]; library stock concentration (final ~1000-fold dilution): 10 mM, cytotoxicity flag (confluency mask): cytotoxic (confluency <70% of control), agonist: Imiquimod (TLR7) […]
  NF-kB SEAP reporter activity: 1.76
RAW-Dual [1]; library stock concentration (final ~1000-fold dilution): 10 mM, cytotoxicity flag (confluency mask): cytotoxic (confluency <70% of control), agonist: MPLA (TLR4) […]
  NF-kB SEAP reporter activity: 2.21

## COc1cc(OC)cc(N(CCNC(C)C)c2ccc3ncc(-c4cnn(C)c4)nc3c2)c1 (library stock concentration (final ~1000-fold dilution): 10 mM)
RAW-Dual [3]; agonist: LPS (TLR4) 0.1 ug/mL
  NF-kB SEAP reporter activity: 3.64
RAW-Dual [3]; [6]
  NF-kB SEAP reporter activity: 0.427
RAW-Dual [3]; [7]
  NF-kB SEAP reporter activity: 1.06
RAW-Dual [3]; [8]
  NF-kB SEAP reporter activity: 1.57

## Br.COc1ccc2c3c1OC1CC(O)C=CC31CCN(C)C2 (stereo not drawn)
RAW-Dual [1]; library stock concentration (final ~1000-fold dilution): 10 mM water, cytotoxicity flag (confluency mask): not cytotoxic, agonist: Imiquimod (TLR7) […]
  NF-kB SEAP reporter activity: 0.936
RAW-Dual [1]; library stock concentration (final ~1000-fold dilution): 10 mM water, cytotoxicity flag (confluency mask): not cytotoxic, agonist: MPLA (TLR4) […]
  NF-kB SEAP reporter activity: 0.997

## Br.COc1ccc2c3c1OC1CC(O)C=CC31CCN(C)C2 (stereo not drawn) (library stock concentration (final ~1000-fold dilution): 10 mM water)
RAW-Dual [2]; agonist: LPS (TLR4) 0.1 ug/mL
  NF-kB SEAP reporter activity: 1.12
RAW-Dual [2]; [6]
  NF-kB SEAP reporter activity: 1.02
RAW-Dual [2]; [7]
  NF-kB SEAP reporter activity: 1.12
RAW-Dual [2]; [8]
  NF-kB SEAP reporter activity: 1.16

## CC(C)C(C(=O)O)N1C(=O)/C(=C/c2ccc(Br)cc2)SC1=S (stereo not drawn) (library stock concentration (final ~1000-fold dilution): 10 mM)
RAW-Dual [2]; agonist: LPS (TLR4) 0.1 ug/mL
  NF-kB SEAP reporter activity: 1.12
RAW-Dual [2]; [6]
  NF-kB SEAP reporter activity: 0.953
RAW-Dual [2]; [7]
  NF-kB SEAP reporter activity: 0.947
RAW-Dual [2]; [8]
  NF-kB SEAP reporter activity: 1.05

## CC(C)C(C(=O)O)N1C(=O)/C(=C/c2ccc(Br)cc2)SC1=S (stereo not drawn)
RAW-Dual [1]; [4]
  NF-kB SEAP reporter activity: 0.992
RAW-Dual [1]; [5]
  NF-kB SEAP reporter activity: 1.01

## CC1(C)C(C(=O)O)N2C(=O)CC2S1(=O)=O (stereo not drawn) (library stock concentration (final ~1000-fold dilution): 10 mM)
RAW-Dual [2]; agonist: LPS (TLR4) 0.1 ug/mL
  NF-kB SEAP reporter activity: 1.04 and 0.881
RAW-Dual [2]; [6]
  NF-kB SEAP reporter activity: 1.01 and 1.03
RAW-Dual [2]; [7]
  NF-kB SEAP reporter activity: 0.96 and 1.14
RAW-Dual [2]; [8]
  NF-kB SEAP reporter activity: 1.05 and 1.19

## Cl.O=c1[nH]ccc2c(S(=O)(=O)N3CCCNCC3)cccc12
RAW-Dual [1]; [4]
  NF-kB SEAP reporter activity: 1
RAW-Dual [1]; [5]
  NF-kB SEAP reporter activity: 0.986

## Cl.O=c1[nH]ccc2c(S(=O)(=O)N3CCCNCC3)cccc12 (library stock concentration (final ~1000-fold dilution): 10 mM)
RAW-Dual [2]; agonist: LPS (TLR4) 0.1 ug/mL
  NF-kB SEAP reporter activity: 1.22
RAW-Dual [2]; [6]
  NF-kB SEAP reporter activity: 0.968
RAW-Dual [2]; [7]
  NF-kB SEAP reporter activity: 1.05
RAW-Dual [2]; [8]
  NF-kB SEAP reporter activity: 1.23

## COc1ccc(Cn2ccc3ccc(C(=O)NO)cc32)cc1 (library stock concentration (final ~1000-fold dilution): 10 mM)
RAW-Dual [2]; agonist: LPS (TLR4) 0.1 ug/mL
  NF-kB SEAP reporter activity: 0.996
RAW-Dual [2]; [6]
  NF-kB SEAP reporter activity: 0.62
RAW-Dual [2]; [7]
  NF-kB SEAP reporter activity: 0.788
RAW-Dual [2]; [8]
  NF-kB SEAP reporter activity: 0.588

## CCN(CC)Cc1ccc2cc(COC(=O)Nc3ccc(C(=O)NO)cc3)ccc2c1.Cl.O (library stock concentration (final ~1000-fold dilution): 10 mM)
RAW-Dual [2]; agonist: LPS (TLR4) 0.1 ug/mL
  NF-kB SEAP reporter activity: 7.02
RAW-Dual [2]; [6]
  NF-kB SEAP reporter activity: 0.922
RAW-Dual [2]; [7]
  NF-kB SEAP reporter activity: 1.87
RAW-Dual [2]; [8]
  NF-kB SEAP reporter activity: 1.04

## COc1ccc(Cn2ccc3ccc(C(=O)NO)cc32)cc1
RAW-Dual [1]; [4]
  NF-kB SEAP reporter activity: 0.789
RAW-Dual [1]; [5]
  NF-kB SEAP reporter activity: 0.903

## CCN(CC)Cc1ccc2cc(COC(=O)Nc3ccc(C(=O)NO)cc3)ccc2c1.Cl.O
RAW-Dual [1]; [4]
  NF-kB SEAP reporter activity: 0.805
RAW-Dual [1]; [5]
  NF-kB SEAP reporter activity: 1.17

## COCc1ccc(-c2ccc3ncc(C(N)=O)c(NC(C)C4CCOCC4)c3c2)cn1 (stereo not drawn)
RAW-Dual [1]; [4]
  NF-kB SEAP reporter activity: 0.993
RAW-Dual [1]; [5]
  NF-kB SEAP reporter activity: 1.35

## COCc1ccc(-c2ccc3ncc(C(N)=O)c(NC(C)C4CCOCC4)c3c2)cn1 (stereo not drawn) (library stock concentration (final ~1000-fold dilution): 10 mM)
RAW-Dual [2]; agonist: LPS (TLR4) 0.1 ug/mL
  NF-kB SEAP reporter activity: 1.75
RAW-Dual [2]; [6]
  NF-kB SEAP reporter activity: 1.19
RAW-Dual [2]; [7]
  NF-kB SEAP reporter activity: 1.45
RAW-Dual [2]; [8]
  NF-kB SEAP reporter activity: 2.13
